The nature of assay [1]: AP1 Signaling Pathway (AID 357; active means well fitted curve in either direction with a large enough effect, not every such curve was filed as active;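 further: ME-180 reporter cells stimulated with EGF at its EC50 level; on the % scale 0 is the no-effect control and ±100 the full control effect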). As to conditions: ME-180 (cervical carcinoma) AP-1-bla reporter, EGF-induced, beta-lactamase ratio, 5 h; at 17.2 µM (top of the series) unless noted. The method in brief:
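Read-out was the 460nm/530nm emission ratio (excitation 405nm) after CCF4 loading for 2.5 hours at room temperature. Cells carried an AP-1-driven beta-lactamase reporter, were stimulated with EC50 EGF plus compound for 5 hours, and AC50 values came from titrations.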

A short description of assay [2]: NFAT Signaling Pathway (AID 444; active means well fitted curve in either direction with a large enough effect, not every such curve was filed as active;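 further: carbachol stimulus at about its EC50 of 1 µM final; on the % scale 0 is the no-effect control and ±100 the full control effect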). As to conditions: Jurkat NFAT-bla M1, carbachol, beta-lactamase ratio, 5 h; at 17.2 µM (top of the series) unless noted. The method in brief:
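Jurkat cells carrying an NFAT-driven β-lactamase reporter and co-transfected muscarinic M1 receptor were treated with compound plus carbachol (1 uM final, an EC50 level) for 5 h at 37 °C. CCF4 loading followed for 1 h at RT; 460/530 nm ratio gave %activity.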

A short description of assay [3]: Stat Signaling Pathway (AID 446; active means well fitted curve in either direction with a large enough effect, not every such curve was filed as active;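 further: ME-180 cervical cancer cells given 40 pM IL-6 alongside compound; SIE-controlled beta-lactamase reporter measured as 460/530 nm FRET emission ratio; on the % scale 0 is the no-effect control and ±100 the full control effect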). The method in brief: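 FRET read-out (405 nm excitation, 460/530 nm emission) of a beta-lactamase reporter under a STAT-inducible element in ME-180 cervical carcinoma cells. Cells with compound receive 40 pM IL-6 for 5 h. Values are normalised to AC90 stimulation and AC90 JAK-inhibitor controls.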
The target of assay [4] is Cytochrome P450 1A2 (Homo sapiens) (UniProt P05177). As to the kind of experiment: p450-cyp1a2 (AID 410; calls by dose curve; further: potency means the concentration at half of the fitted maximal effect;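 on activity change, negative = inhibition: -100% = full effect of reference inhibitor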). The method in brief:
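O-Demethylation of luciferin 6' methyl ether by human CYP1A2 is monitored as luciferase luminescence. Substrate sits at Km (100uM); enzyme is 20nM. Values are scaled to 57 uM furafylline as maximal inhibition.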

Assay [5] deals with Glucocorticoid receptor (Homo sapiens) (UniProt P04150). As to the kind of experiment: GR-GFP Redistribution (AID 450;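 active means compounds whose dose series gives a full or clear partial fitted curve of increased nuclear translocation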; further: potency means the concentration at half of the fitted maximal effect). The settings on record: U2OS GR-GFP nuclear translocation, laser cytometry, 2 h.
The target in assay [6] is Mitogen-activated protein kinase 10 (Mus musculus) (UniProt Q61831). The assay is described as follows: JNK3 AlphaScreen Assay (AID 530; active means well fitted curve in either direction with a large enough effect, not every such curve was filed as active;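 further: kinase came from lysate of stimulated human HepG2 cells; signal reports phosphorylation of biotinylated GST-cJun 1-79 at Ser73 with 10 µM ATP; on the % scale 0 is the no-effect control and ±100 the full control effect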). The method in brief: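 Phosphorylation of biotinylated GST-cJun(1-79) at Ser73 is measured by AlphaScreen proximity luminescence. Enzyme is JNK3 in HepG2 lysates activated with interleukin-1beta and tumor necrosis factor alpha; ATP is 10 uM final.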

In assay [7] the target is 3',5'-cyclic-AMP phosphodiesterase 4B (Homo sapiens) (UniProt Q07343). The assay is described as follows: qHTS Assay for Inhibitors of PDE-IV (AID 607; active means well fitted activation curve with a large enough effect in the main read-out, with a control signal flat, not every such curve was filed as active; further: % of control where 0% means no effect). The method in brief:
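Cell-based read-out of cAMP via a modified cyclic nucleotide-gated channel and membrane potential dye (535/590 nm) in HEK293 cells expressing PDE4 endogenously. Compounds tested up to 22.9 uM final; 100 uM RO 20-1724 reference.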

Assay [8] addresses Guanine nucleotide-binding protein G(i) subunit alpha-1 (Homo sapiens) (UniProt P63096). As to the kind of experiment: qHTS Assay for Inhibitors of RGS12 GoLoco Motif Activity (Green Fluorophore) (AID 879). Further: potency means the concentration at half of the fitted maximal effect. The method in brief: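 A drop in FITC polarization marked displacement of the FITC-tagged RGS12 GoLoco peptide (10 nM) from Gαi1 (50 nM). Compounds were incubated 10 min at room temperature in Tris pH 7.5 buffer containing 150 mM NaCl, 0.1 mM GDP and 0.05% NP40; unlabeled peptide titration served as control.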

Assay [9] addresses Cytochrome P450 2D6 (Homo sapiens) (UniProt P10635). As to the kind of experiment: qHTS Assay for Inhibitors and Substrates of Cytochrome P450 2D6 (AID 891). Further: potency means the concentration at half of the fitted maximal effect; nearly all actives have a fitted effect of over 60% in size. The method in brief:
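Luminescent read-out of luciferin formed by 5 nM human CYP2D6 demethylating 30 uM Luciferin-ME EGE (Km level) over 60 min at room temperature after NADPH regeneration addition. Data normalized to full inhibition by 1.43 uM quinidine.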

A short description of assay [10]: qHTS Assay for Identification of Small Molecule Antagonists for NFkB Signaling Pathway (AID 895; active means well fitted inhibition curve with a large enough effect in the signal ratio, with a control signal flat, not every such curve was filed as active; the % refers to the signal ratio; further: potency means the concentration at half of the fitted maximal effect). The method in brief:
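NFkB-bla ME-180 cervical carcinoma cells with beta-lactamase reporter under NFkB response element; compounds added, then TNF alpha at 10 pM final (EC50), 5 h at 37 C. LiveBLAzer substrate 2 h, room temperature; emission 460/530 nm at 405 nm excitation.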

Assay [11] in a line: qHTS Assay for Identification of Small Molecule Agonists for Thrombopoietin (TPO) Signaling Pathway (AID 917). Further: on the % scale 0 is the no-effect control and ±100 the full control effect. The method in brief: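 Stimulation at the TPO EC50 (26 pM final) was used to detect activators. Ba/F3 mouse cells bearing human TPO receptor and a luciferase reporter under the Glycoprotein IIb promoter were exposed to compounds for 24 hrs at 37 C.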
For assay [12], the target named is Pyruvate kinase (Leishmania mexicana) (UniProt Q27686). The assay is described as follows: qHTS Validation Assay for Inhibitors of Leishmania Mexicana Pyruvate Kinase (AID 945).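 Further: 0% = DMSO only neutral control wells.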 The method in brief:
(§1)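 The enzyme is a highly purified E451W mutant of LmPYK used at 0.2 nM. It converts 0.5 mM PEP and 0.1 mM ADP over 1 h at room temperature; product ATP is quantified by luciferase luminescence relative to DMSO controls.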

The target in assay [13] is Pyruvate kinase PKM (Homo sapiens) (UniProt P14618). As to the kind of experiment: qHTS Assay for Activators of Human Muscle Pyruvate Kinase (AID 954; active means well fitted curve in the direction sought with a large enough effect, not every such curve was filed as active;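 further: 0% = uninhibited enzyme and -100% = no enzyme or full thiadiazolimine inhibition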). The method in brief:
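ATP production by PKM2 detected via luciferase luminescence after 1 h room-temperature reaction (0.1 nM enzyme, PEP at Km 0.5 mM, ADP 0.1 mM, pH 7.2 imidazole buffer). Inhibition scaled to no-enzyme control; activation referenced to 0.3 nM enzyme wells.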

Assay [14] has as its target Alpha-galactosidase (Coffea arabica) (UniProt Q42656). As to the kind of experiment: Counterscreen for Glucocerebrosidase Inhibitors: qHTS Assay for Coffee Bean alpha-Galactosidase at pH 4.5 (AID 957).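 Further: plate controls were enzyme alone for no effect and no enzyme for full effect.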 The method in brief:
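Enzyme is added first (2 nM final), then compounds titrated from 0.7 nM to 77 uM, then 80 uM 4-methylumbelliferyl alpha-D-galactopyranoside; after 20 min at room temperature a pH 10 NaOH/glycine stop precedes fluorescence reading at 365/440 nm.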

The target of assay [15] is Alpha-galactosidase A (Homo sapiens) (UniProt P06280). As to the kind of experiment: Counterscreen for Glucocerebrosidase Inhibitors: qHTS Assay for Human alpha-Galactosidase at pH 4.5 (AID 992). Further: 0% is about no effect. The method in brief: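 Fluorogenic 1536-well qHTS at pH 4.5 (citrate, Tween-20): 2 nM enzyme, 80 uM 4-MU-alpha-galactoside, 20 min room temperature, NaOH/glycine stop. Titration 0.7 nM to 77 uM, data normalized to no-enzyme and full-activity controls, Hill-fitted AC50.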

Assay [16] deals with alpha-glucosidase (Oryza sativa, rice) (UniProt Q653V4). As to the kind of experiment: Counterscreen for Glucocerebrosidase Inhibitors: qHTS Assay for Rice alpha-Glucosidase at pH 5.0 (AID 997).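 Further: 0% = full activity with enzyme and -100% = basal without enzyme.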 The method in brief:
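Endpoint fluorogenic assay at pH 5.0: compounds (0.7 nM to 77 uM) titrated against 4 nM rice enzyme and 400 uM 4-MU-alpha-glucoside for 20 min at room temperature; NaOH/glycine stop, read ex 365/em 440 nm, Hill-fitted AC50.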

The target of assay [17] is Alpha-galactosidase (Coffea arabica) (UniProt Q42656). The assay is described as follows: Counterscreen for Glucocerebrosidase Inhibitors: qHTS Assay for Coffee Bean alpha-Galactosidase at pH 5.9 (AID 998).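 Further: plate controls were uninhibited enzyme for no effect and no-enzyme basal signal for full effect.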 The method in brief:
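In 50 mM citric acid pH 5.9 with 0.005% Tween-20, coffee bean enzyme hydrolyses 80 uM 4-MU alpha-D-galactopyranoside over 20 min at RT. Activity is normalized to controls; AC50 comes from Hill-modelled concentration-response data.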

Assay [18] addresses Glucocorticoid receptor (Homo sapiens) (UniProt P04150). The assay is described as follows: GR-EFC Redistribution (AID 451; calls by dose curve; further: potency means the concentration at half of the fitted maximal effect). The settings on record: CHO-K1 GR-EFC translocation, beta-gal luminescence, 2 h. The method in brief:
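CHO-K1 cells stably expressing nuclear-localized β-gal enzyme acceptor and GR fused C-terminally to the enzyme donor fragment; ligand-driven nuclear translocation restores β-gal by complementation. Compounds titrated up to 46 uM final, 2 h at 37 °C; luminescence read.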

Assay [19] is described as follows: qHTS Assay for Identification of Small Molecule Antagonists for Thrombopoietin (TPO) Signaling Pathway (AID 918). Further: potency means the concentration at half of the fitted maximal effect; nearly all actives have a fitted effect of over 60% in size. The settings on record: TPO-dependent cell signaling reporter, antagonist mode. The method in brief:
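Inhibitors of TPO signaling are sought by stimulating IL-3-starved murine Ba/F3 cells (human TPO receptor, Glycoprotein IIb-driven luciferase) with TPO at its EC50 of 26 pM alongside compound. After 24 hrs at 37 C, reporter luminescence is measured.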

The target in assay [20] is Muscarinic acetylcholine receptor M1 (Rattus norvegicus) (UniProt P08482). As to the kind of experiment: qHTS Assay for Antagonists of Acetylcholine Muscarinic M1 Receptor: Kinetic Measurement of Intracellular Calcium Response (AID 943). Further: potency means the concentration at half of the fitted maximal effect; nearly all actives have a fitted effect of over 75% in size. The method in brief: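 Antagonism is measured as inhibition of the carbachol-evoked calcium rise in CHO cells transfected with rat M1. Cells are dye-loaded, exposed to compound for 10 min, then stimulated with 100 nM carbachol (EC80).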

The target is the same in assay [21]. The assay is described as follows: qHTS Assay for Antagonists of Acetylcholine Muscarinic M1 Receptor: Measurement of IP-One Response (AID 944). Further: potency means the concentration at half of the fitted maximal effect; nearly all actives have a fitted effect of over 75% in size. The method in brief: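 Antagonist mode with rat M1 receptor transfected into CHO cells. Compound is added first for 10 min, carbachol at its EC80 follows for 30 min, and lysis reagents then allow TR-FRET detection of accumulated IP1.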

In assay [22] the target is Pyruvate kinase PKM (Homo sapiens) (UniProt P14618). The assay is described as follows: qHTS Assay for Inhibitors of Human Muscle Pyruvate Kinase (AID 958). The method in brief: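 Luminescence from a luciferase ATP-detection/stop reagent reported PKM2 activity. Reactions contained 0.1 nM purified human enzyme, 0.5 mM PEP, 0.1 mM ADP and 7 mM MgCl2 at pH 7.2, run 1 h at RT.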

In assay [23] the target is Pyruvate kinase (Leishmania mexicana) (UniProt Q27686). As to the kind of experiment: qHTS Validation Assay for Activators of Leishmania Mexicana Pyruvate Kinase (AID 959). The method in brief:
as §1

The structures appear in SMILES notation. Values without a mark were called inactive. Inconclusive results are not listed. Calls of active or inactive are those of the source. Unless noted, the call rests on the fitted dose curve; in most records, active means well fitted curve in the direction sought with a large enough effect; inconclusive means small, poorly fitted or top-dose-only effect, or another doubt; inactive means no such curve, though single readings can be large; an effect the other way counts as inactive or inconclusive.

Chain of Alpha-galactosidase A (Homo sapiens) (P06280 whole entry, looked up): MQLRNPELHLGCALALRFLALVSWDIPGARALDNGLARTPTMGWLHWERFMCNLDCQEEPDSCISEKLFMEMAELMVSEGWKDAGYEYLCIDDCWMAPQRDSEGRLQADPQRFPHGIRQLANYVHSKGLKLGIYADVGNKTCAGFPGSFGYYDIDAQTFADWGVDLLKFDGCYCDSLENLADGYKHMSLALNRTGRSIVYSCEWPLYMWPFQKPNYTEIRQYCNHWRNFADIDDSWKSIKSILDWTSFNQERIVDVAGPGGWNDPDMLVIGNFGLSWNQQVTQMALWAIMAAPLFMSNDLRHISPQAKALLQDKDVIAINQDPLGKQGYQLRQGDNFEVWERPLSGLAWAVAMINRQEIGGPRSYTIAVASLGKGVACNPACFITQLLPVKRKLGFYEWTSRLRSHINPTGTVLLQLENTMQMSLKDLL
Chain of 3',5'-cyclic-AMP phosphodiesterase 4B (Homo sapiens) (Q07343 whole entry, looked up): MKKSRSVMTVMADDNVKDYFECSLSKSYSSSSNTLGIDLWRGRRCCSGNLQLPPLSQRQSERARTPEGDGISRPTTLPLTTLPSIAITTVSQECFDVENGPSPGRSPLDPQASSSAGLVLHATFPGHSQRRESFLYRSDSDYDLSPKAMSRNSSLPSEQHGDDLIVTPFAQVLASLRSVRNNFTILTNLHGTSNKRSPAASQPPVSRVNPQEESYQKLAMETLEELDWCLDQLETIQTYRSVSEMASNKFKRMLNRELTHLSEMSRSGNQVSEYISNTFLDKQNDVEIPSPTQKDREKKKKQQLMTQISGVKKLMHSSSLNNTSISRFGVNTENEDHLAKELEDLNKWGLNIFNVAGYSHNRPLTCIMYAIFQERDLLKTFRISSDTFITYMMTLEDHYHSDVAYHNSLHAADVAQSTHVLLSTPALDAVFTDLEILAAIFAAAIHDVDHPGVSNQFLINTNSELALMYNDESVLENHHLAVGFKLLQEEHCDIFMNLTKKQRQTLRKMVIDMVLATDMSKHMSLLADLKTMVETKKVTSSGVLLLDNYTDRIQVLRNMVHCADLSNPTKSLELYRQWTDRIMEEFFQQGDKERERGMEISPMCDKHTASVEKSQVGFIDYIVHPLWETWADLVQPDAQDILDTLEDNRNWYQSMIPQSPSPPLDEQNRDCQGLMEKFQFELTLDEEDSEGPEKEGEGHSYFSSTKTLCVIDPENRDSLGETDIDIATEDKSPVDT
Chain of Glucocorticoid receptor (Homo sapiens) (P04150 whole entry, looked up, the tested form may be a part): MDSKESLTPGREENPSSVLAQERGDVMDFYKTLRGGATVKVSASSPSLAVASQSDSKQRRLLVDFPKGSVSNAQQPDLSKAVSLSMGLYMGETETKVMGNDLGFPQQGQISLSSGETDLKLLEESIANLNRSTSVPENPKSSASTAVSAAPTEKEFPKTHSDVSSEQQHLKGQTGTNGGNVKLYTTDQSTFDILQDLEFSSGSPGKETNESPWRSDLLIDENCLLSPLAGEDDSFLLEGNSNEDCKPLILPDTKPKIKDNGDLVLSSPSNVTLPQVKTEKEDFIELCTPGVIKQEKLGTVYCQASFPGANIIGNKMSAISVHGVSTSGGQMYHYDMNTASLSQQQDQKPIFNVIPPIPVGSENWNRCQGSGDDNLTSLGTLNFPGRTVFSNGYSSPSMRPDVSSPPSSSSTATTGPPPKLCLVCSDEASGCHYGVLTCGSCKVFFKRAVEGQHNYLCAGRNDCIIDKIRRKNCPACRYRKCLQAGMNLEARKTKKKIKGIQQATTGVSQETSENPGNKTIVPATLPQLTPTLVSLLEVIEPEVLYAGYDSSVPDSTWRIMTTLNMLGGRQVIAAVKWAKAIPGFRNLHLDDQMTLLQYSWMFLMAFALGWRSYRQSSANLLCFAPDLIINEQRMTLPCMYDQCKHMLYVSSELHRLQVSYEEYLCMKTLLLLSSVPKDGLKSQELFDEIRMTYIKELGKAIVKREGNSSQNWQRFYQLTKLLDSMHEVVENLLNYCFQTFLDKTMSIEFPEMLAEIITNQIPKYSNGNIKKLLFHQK
Chain of Cytochrome P450 1A2 (Homo sapiens) (P05177 whole entry, looked up): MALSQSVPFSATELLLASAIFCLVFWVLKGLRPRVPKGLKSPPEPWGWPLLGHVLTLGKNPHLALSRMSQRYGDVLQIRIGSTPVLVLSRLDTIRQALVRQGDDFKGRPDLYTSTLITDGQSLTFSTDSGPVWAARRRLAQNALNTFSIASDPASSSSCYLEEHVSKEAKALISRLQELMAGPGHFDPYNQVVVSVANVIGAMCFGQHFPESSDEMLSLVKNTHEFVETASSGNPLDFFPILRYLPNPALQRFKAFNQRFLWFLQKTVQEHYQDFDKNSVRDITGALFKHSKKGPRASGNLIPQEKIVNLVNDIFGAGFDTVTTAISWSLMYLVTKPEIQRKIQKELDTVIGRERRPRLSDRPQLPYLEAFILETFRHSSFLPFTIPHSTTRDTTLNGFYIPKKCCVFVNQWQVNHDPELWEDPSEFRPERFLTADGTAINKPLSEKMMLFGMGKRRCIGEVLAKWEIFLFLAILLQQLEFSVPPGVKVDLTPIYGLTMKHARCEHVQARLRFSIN
Chain of Pyruvate kinase PKM (Homo sapiens) (P14618 whole entry, looked up): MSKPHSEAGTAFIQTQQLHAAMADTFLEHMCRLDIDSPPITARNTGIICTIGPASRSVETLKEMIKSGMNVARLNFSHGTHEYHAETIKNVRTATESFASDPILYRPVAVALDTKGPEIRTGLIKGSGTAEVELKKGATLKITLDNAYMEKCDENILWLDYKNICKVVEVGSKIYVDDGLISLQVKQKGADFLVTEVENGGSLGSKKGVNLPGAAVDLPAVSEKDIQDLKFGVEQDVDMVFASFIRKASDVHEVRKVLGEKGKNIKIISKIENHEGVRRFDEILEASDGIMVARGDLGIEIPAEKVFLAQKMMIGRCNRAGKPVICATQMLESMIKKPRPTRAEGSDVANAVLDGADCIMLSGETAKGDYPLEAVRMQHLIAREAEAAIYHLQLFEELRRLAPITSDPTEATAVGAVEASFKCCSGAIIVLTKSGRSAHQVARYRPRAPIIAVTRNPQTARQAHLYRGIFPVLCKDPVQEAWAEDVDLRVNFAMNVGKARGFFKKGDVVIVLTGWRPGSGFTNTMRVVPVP
Chain of Guanine nucleotide-binding protein G(i) subunit alpha-1 (Homo sapiens) (P63096 whole entry, looked up): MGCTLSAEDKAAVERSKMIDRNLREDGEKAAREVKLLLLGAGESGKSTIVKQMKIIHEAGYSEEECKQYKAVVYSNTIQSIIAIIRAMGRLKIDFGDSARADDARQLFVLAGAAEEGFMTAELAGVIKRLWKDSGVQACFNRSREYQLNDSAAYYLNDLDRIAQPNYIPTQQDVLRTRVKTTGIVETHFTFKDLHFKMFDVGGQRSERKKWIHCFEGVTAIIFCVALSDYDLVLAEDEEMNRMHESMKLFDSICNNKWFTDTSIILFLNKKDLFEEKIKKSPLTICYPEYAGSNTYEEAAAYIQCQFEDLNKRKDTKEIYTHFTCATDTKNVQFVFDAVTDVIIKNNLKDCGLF
Chain of Alpha-galactosidase (Coffea arabica) (Q42656 whole entry, looked up): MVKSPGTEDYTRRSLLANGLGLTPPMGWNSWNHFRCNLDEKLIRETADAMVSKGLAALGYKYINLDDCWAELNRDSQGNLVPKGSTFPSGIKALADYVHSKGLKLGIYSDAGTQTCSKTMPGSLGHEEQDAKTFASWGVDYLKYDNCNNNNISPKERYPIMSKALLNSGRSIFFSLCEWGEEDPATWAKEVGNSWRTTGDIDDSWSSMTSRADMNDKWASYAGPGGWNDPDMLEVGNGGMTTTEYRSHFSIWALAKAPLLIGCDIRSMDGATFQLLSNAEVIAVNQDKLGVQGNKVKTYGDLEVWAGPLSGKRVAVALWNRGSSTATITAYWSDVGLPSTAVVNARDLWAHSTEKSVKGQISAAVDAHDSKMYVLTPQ
Chain of Pyruvate kinase (Leishmania mexicana) (Q27686 2-499 E452W): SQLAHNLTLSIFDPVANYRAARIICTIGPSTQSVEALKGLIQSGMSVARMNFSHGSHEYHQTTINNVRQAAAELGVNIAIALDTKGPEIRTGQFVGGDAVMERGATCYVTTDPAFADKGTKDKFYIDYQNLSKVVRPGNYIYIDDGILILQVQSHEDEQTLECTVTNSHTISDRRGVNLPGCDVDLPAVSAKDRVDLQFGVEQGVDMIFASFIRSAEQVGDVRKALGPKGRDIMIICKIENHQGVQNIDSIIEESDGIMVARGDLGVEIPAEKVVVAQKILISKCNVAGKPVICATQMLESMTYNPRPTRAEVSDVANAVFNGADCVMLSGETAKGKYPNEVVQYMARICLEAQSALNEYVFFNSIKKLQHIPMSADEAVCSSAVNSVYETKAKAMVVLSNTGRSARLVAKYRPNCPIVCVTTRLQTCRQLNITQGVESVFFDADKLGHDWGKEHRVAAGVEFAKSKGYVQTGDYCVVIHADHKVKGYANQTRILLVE
Chain of Muscarinic acetylcholine receptor M1 (Rattus norvegicus) (P08482 whole entry, looked up): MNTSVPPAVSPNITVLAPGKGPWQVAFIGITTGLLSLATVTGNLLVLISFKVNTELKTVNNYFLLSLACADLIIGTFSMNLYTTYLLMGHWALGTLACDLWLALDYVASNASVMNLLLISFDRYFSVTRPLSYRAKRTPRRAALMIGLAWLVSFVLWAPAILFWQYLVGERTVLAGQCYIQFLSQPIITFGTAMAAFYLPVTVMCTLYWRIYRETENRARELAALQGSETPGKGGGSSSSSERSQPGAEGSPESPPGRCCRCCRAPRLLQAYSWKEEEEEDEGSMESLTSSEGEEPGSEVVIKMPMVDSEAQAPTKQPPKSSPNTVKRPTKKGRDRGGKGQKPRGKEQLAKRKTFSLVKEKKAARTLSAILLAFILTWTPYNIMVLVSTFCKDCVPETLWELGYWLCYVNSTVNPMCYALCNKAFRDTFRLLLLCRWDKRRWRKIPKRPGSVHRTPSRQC

With `CCCCCCn1c(O)c(C(C)=NC)c(=O)[nH]c1=O`, the results for the activity change, negative = inhibition in assay [1] and in assay [2] were -9.96% and 21.1%, respectively. Also, the compound was called inactive in [3].

With `C[C@H](N[C@@H](C)CCc1ccccc1)[C@H](O)c1ccc(O)cc1`, the activity change, negative = inhibition in assay [1] was 10.2% [at 38 µM]. Also, the Potency in assay [4] was 7.94 µM (active); in assay [5], greater than 46 µM; in [9], 2 µM (active); in assay [10], 8.9 nM [stimulated with 10 pM TNF alpha] (active). The compound was classed as inactive in assay [3], in assay [6], in [7], in assay [11], in assay [13] and in assay [14]. Besides, the outcome in assay [15], in assay [16] and in assay [17] was inactive. For the same compound, the Potency result in [8] and in assay [12] was “inactive” each time.

Consider `CCCCNC(=O)Nc1ccc(C(O)(C(=O)OCC)C(F)(F)F)cc1` (stereo not given), for which the values for the activity change, negative = inhibition in assay [1] and in assay [2] were -5.83% and 30%, respectively. Besides, the compound was called inactive in assay [3].

For `CCN(CC)CCCC(C)N=C(c1ccccc1)c1c(O)n(C)c(=O)n(C)c1=O` (stereo not given), the activity change, negative = inhibition is -17.7% in assay [1] and -29.5% in assay [2]. The compound was called inactive in assay [3].

As for `CC(C)(C)NC[C@H](O)c1ccccc1Cl`, the activity change, negative = inhibition is -8.82% [at 38 µM] in [1] and -15.3% [at 38 µM] in assay [2]. The Potency entry in assay [4], in [8] and in [12] was “inactive” in each case. In addition, the compound was classed as inactive in assay [3], in assay [7], in assay [11], in [13], in assay [14] and in [15]. Further, the outcome in assay [16] and in assay [17] was inactive. In addition, the Potency in [18] is greater than 46 µM.

In the case of `NC(N)=Nc1ccc2[nH]c3c(c2c1)C[C@]1(O)[C@@H]2Cc4ccc(O)c5c4[C@]1(CCN2CC1CC1)[C@H]3O5`, the activity change, negative = inhibition in assay [1] was -18.3% [at 38 µM]. In addition, the Potency entry in [4] is “inactive”. The compound was classed as inactive in assay [3], in [6], in [7], in [13], in assay [14] and in assay [23]. Moreover, the compound was classed as inactive in [15], in assay [16] and in assay [17]. Further, the Potency in assay [5] was greater than 46 µM; in [8], 25.1 µM (active); in assay [19], 12.6 µM (active); in assay [20], 3.55 µM (active); in assay [21], 7.94 µM (active); in assay [22], 10 µM (active).

Turning to `CC1(C)[C@@H]2CC[C@]1(C)CN(CCC[N+](C)(C)C)C2`, the activity change, negative = inhibition was -4.07% [at 7.69 µM] in [1], -6.8% [at 2.29 µM] in [4], -12.6% [at 7.69 µM] in assay [2] and 0.443% [at 11.4 µM] in assay [6]. Besides, the Potency in [5] was greater than 46 µM. Further, in [7], the result was inactive.

Take `CC[C@H](CO)NC(=O)[C@@H]1C=C2c3cccc4c3c(cn4C)C[C@@H]2N(C)C1`: the activity change, negative = inhibition in assay [1] is -3.22% [at 38 µM]; in assay [2] it was -10.9% [at 38 µM]. Further, the Potency result in assay [4], in assay [10] and in [12] was “inactive” each time. For the same compound, the result in [6], in assay [7], in [11], in assay [13], in assay [14] and in [15] was inactive. Also, the outcome in assay [16] and in [17] was inactive.

The record behind these values is PubChem BioAssay (NCATS).
